# Screening results: PubChem, several laboratories
# CHOP inh – blocks CHOP induction under ER stress | CHO-K1 CHOP-promoter luciferase, tunicamycin-induced, 15-18 h | inhibition, % at 10 µM | 220,000 compounds, 3.8% hits;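 active = compounds that reduced the stress-induced luciferase reporter signal by more than about 70% of percent inhibition, limit read from the data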;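 note: 0% = tunicamycin plus vehicle and 100% = wells without tunicamycin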
# WT yeast gro inh – growth inhibition of WT yeast, mitochondrial fusion screen | mitochondrial fusion phenotypic screen, WT strain | 190,000 compounds, 2.1% hits | AID 1362 | inhibition, % at 10 µM; in the data active = inhibition above about 58%; tested in S. cerevisiae
# RAM inhibit – inhibitors of the yeast RAM network. inhibition, % at 50 µM. AID 868. S. cerevisiae dse1pr::URA3 reporter, 5-FOA growth OD615, 2 d; analog-sensitive cbk1-as2 kinase mutant strain. 190,000 compounds, 1.8% hits;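 active = inhibition above a set limit, 3 SD over mean compound inhibition, cut at about 8.4% in these data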;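 note: 0% = DMSO-only wells with no growth and 100% = 10 µM 1-NA-PP1 full growth; inhibition rescues growth on 5-FOA so higher OD means more RAM inhibition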
# Lmaj promast – inhibitors of Leishmania major promastigote growth. 200,000 compounds, 9% hits. Leishmania major promastigotes, resazurin fluorescence viability. inhibition, % at 10 µM; in the data active = inhibition above about 50%;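 note: promastigotes grown with compound for 44 hours at 28 °C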
# CHOP confirm – confirmation of CHOP induction inhibitors | shares compounds with CHOP inh | CHO-CHOP promoter luciferase reporter, tunicamycin-induced, luminescence | inhibition, % at 10 µM | 2,100 compounds, 45% hits;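 active = mean of three repeat readings of reporter signal inhibition above a set limit, cut at about 70% in these data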;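 note: 0% = tunicamycin plus vehicle and 100% = wells lacking tunicamycin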
# Active calls of the source: *; · = no result given. This is a sample that favours compounds with a hit; in the whole collection about 13% have one here.
SMILES,CHOP inh,WT yeast gro inh,RAM inhibit,Lmaj promast,CHOP confirm
Cc1nc2ccc([N+](=O)[O-])cc2[nH]1,-15,0,1,2,·
O=C(c1ccccc1)c1ccc(OCC(O)CN2CCOCC2)cc1 (stereo unspecified),·,·,·,11,·
Cc1nn(Cc2ccc(Cl)cc2Cl)c(C)c1NC(=O)Cn1nc([N+](=O)[O-])c(Cl)c1C,100*,-7,1,-7,33
C=CCOc1cccc(C(=O)N2CCCC(CNS(=O)(=O)c3cccs3)C2)c1 (stereo unspecified),-5,0,1,6,·
Cc1cc(CNC(=O)[C@H](C)[C@@H]2C[C@@]2(C)[C@@H](NC(=O)OCc2ccccc2)c2ccccc2)nn1C,20,-4,0,3,·
C=C1C(=O)C=C2CN(C(=O)c3ccccc3)[C@@](Cc3ccc(F)cc3)(C(=O)OC)[C@@H]12,109*,74*,3,100*,128*
Cc1ccc2c(c1)Oc1ccc(NC(=O)CCCl)cc1C(=O)N2,15,-11,5,9,·
COc1ccc(OC)c(/C(O)=C/C(=O)C(=O)Nc2cc(C)cc(C)c2)c1,105*,10,3,35,-11
CC[C@H](C)[C@H](NC(=O)c1ccc(Cl)cc1)C(=O)OCC(=O)c1ccc2c(c1)NC(=O)CO2,105*,-6,2,100*,30
Cc1cccc(C(=O)N[C@H](C(=O)OCC(=O)NC2CCS(=O)(=O)C2)C(C)C)c1 (stereo partly specified),-17,2,0,-3,·
Cc1ccc(O)c(NC(=O)c2noc3c2CCc2ccccc2-3)c1,107*,-1,2,-9,-96
Nc1ccccc1CNc1nc(NCCO)nc2c1ncn2CCN1CCOCC1,7,·,·,·,·
CC(C)(C)c1cc(C(c2cccnc2)N2CCN(CCO)CC2)cc(C(C)(C)C)c1O (stereo unspecified),110*,72*,-2,100*,-60
CCCCC1=CC2=C(c3ccco3)C(=O)C(C)(OC(=O)c3ccc(OC)cc3)C(=O)C2=CN1Cc1ccccc1 (stereo unspecified),105*,·,·,·,73*
Cc1cc(Cl)n2c(nc3ccccc32)c1C#N,108*,10,-1,100*,133*
O=C(O)CCC(=O)Nc1ccccc1C(=O)Nc1ccccc1,4,17,0,-7,·
N#CC1=C(N)N(c2ccc(F)cc2)C2=C(C1c1ccc(O)cc1)S(=O)(=O)CC2 (stereo unspecified),-1,21,2,0,·
O=C(Nc1cc(Cl)ccc1O)c1cc2n(n1)C(C(F)(F)F)CC(c1ccc3c(c1)OCO3)N2 (stereo unspecified),105*,34,7,84*,89*
COCCN1C(=O)C(CC(=O)Nc2ccc(C(=O)O)cc2)SC1=Nc1ccccc1 (stereo unspecified),-8,5,4,-5,·
CN(Cc1cn(C)nc1-c1ccc(Oc2ccccc2)cc1)C1CCOC1 (stereo unspecified),14,·,·,·,·
Cc1ccc(C(=O)N/C(=C\c2ccc(Br)cc2)c2nc(=S)[nH][nH]2)cc1,108*,14,6,42,122*
CCOc1ccc(-n2c(SCC(=O)Nc3ccc(Br)cc3)nc3n[nH]c(C)c3c2=N)cc1,103*,2,4,0,108*
O=C1C(=O)N(CCN2CCOCC2)C(c2cccnc2)/C1=C(/O)c1ccc(Cl)cc1 (stereo unspecified),-2,-1,2,-6,·
CC(=O)c1ccc2noc(-c3cccc(C)c3)c2c1,39,-5,3,-6,·
Cc1cccc(C)c1NC(=O)CNc1ncnc2sc(C)c(C)c12,11,-2,1,7,·
SMILES,CHOP inh,WT yeast gro inh,RAM inhibit,Lmaj promast,CHOP confirm
O=C(c1cc(-c2ccccc2O)on1)N1CCc2ccccc2C1,106*,17,5,-8,2
CCCCS(=O)CC(COc1ccc(Cl)cc1)OC(=O)c1ccccc1 (stereo unspecified),104*,30,3,10,22
O=C(/C=C/c1cccc([N+](=O)[O-])c1)n1cnc2ccccc21,107*,36,6,-1,116*
COC(=O)c1cc(OC)c(OC)cc1NC(=S)N1CCC(C(N)=O)CC1,1,1,1,-6,·
O=C(NC12CC3CC(CC(C3)C1)C2)c1ccc(-c2ccccc2Cl)o1,46,10,4,31,·
Cc1cc(C)c2nc(C(F)(F)F)c(C#N)c(N)c2c1,106*,-8,2,0,116*
CCOc1ccc(-n2c(SCC(=O)Nc3cc(C)on3)nc3c([nH]c4ccccc43)c2=O)cc1,23,19,3,6,·
O=C(O)C(c1ccccc1)C(c1ccccc1)c1ccccc1 (stereo unspecified),-24,-8,2,-3,·
Cc1nccn1CC(=O)N/N=C/c1cccs1,17,·,·,·,·
C/C(=N\NC(=O)C(=O)Nc1cc(C)ccc1C)c1ccncc1,18,·,·,·,·
COc1ccc(-c2cc(C(=O)Nc3ccc(Cl)cc3Cl)c3ccccc3n2)cc1OC,54,20,6,12,·
CC1CCC(C(C)C)C(OC(=O)COC(=O)c2cc(O)ccc2N)C1 (stereo unspecified),105*,24,2,5,109*
CC1N(C)c2cccc3cccc(c23)N1C,-6,51,2,5,·
CCc1nc(NCC(C)C)c(C#N)c2c1COC(C)(C)C2,108*,-9,3,-4,71*
Cc1ccc(C2C=NN(c3ccccc3)C2=O)cc1 (stereo unspecified),-1,-3,3,-14,·
O=C(/C=C/c1ccncc1)c1ccc(NC(=O)c2ccccc2F)cc1,106*,-5,2,100*,-125
Cc1ccc(-c2nn(C)c(=O)c3ccccc23)cc1CNC(=O)Cn1nc(-c2ccccc2)c2ccccc2c1=O,97*,14,3,-6,78*
COc1ccc(CNc2nc(NCc3ccc(OC)cc3)n(C(C)=O)n2)cc1,-7,-7,5,2,·
O=C(Cn1ncc(Cl)c(Cl)c1=O)NCC1CCCCC1,108*,-9,2,28,-15
COc1cccc2cc(/C(=N/O)c3ccc(Br)cc3)oc12,106*,3,3,-6,20
COC(=O)CCS(=O)(=O)c1nc(-c2ccccc2)cc(C(F)(F)F)n1,106*,19,-1,3,32
O=P(C1=C(N2CCOCC2)/C(=C\c2ccccc2)CC1)(N1CCOCC1)N1CCOCC1,-11,-5,0,2,·
OCCN1CCN(CC(O)COCC2COc3ccccc3O2)CC1 (stereo unspecified),-2,-21,0,-5,·
O=C(NC1CCCCCC1)c1cc(S(=O)(=O)N2CCC3(CC2)OCCO3)ccc1F,15,21,0,-5,·
O=[N+]([O-])c1ccc(/C=N/n2c(C3CCCCC3)n[nH]c2=S)cc1,105*,1,2,1,113*
CCc1nn(CC(=O)NCCCN(CC)c2cccc(C)c2)c(=O)c2cc3occc3n12,104*,5,1,-3,31
COc1cc([C@@H]2c3cc4c(cc3[C@@H](O)[C@@H](CO)[C@@H]2CO)OCO4)cc(OC)c1O[Si](C)(C)C(C)(C)C,100*,·,·,·,117*
Cc1occc1-c1nnc(SCC(=O)Nc2nc(C(C)(C)C)cs2)o1,103*,6,2,6,60
c1ccc(-c2nc(N3CCCC3)nc3ccccc23)cc1,-6,12,0,4,·
c1ccc(Nc2ccc3c4c(cccc24)CC3)cc1,100*,18,8,1,49
